# Test results from PubChem BioAssay (NCATS).
# “And” between values parts separate entries of the source, which are not always exact repeats. Equal values may be shown once. Results filed as inconclusive are left out. A call without a number means that no potency is given here. More than one record can exist for a structure, and the calls need not agree. The source made the active and inactive calls. Calls come from the whole dose curve; as a rule, active = well fitted curve in the direction sought with a large enough effect; inconclusive = small, poorly fitted or top-dose-only effect, or another doubt; inactive = no such curve, though single readings can be large; an effect the other way counts as inactive or inconclusive.
# Columns and labels:
# C33A = assay: Primary qHTS to identify gynecologic anti-cancer compounds using libraries of approved drugs and bioactive compounds (AID 1345084); conditions: Gynecologic cancer cell panel viability, ATPlite luminescence, 48 h; series mostly up to 57.5 µM; note: nearly all actives have a fitted effect of over 55% in size
# Method in brief: (§1)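 Five-point cytotoxicity, 48 h drug exposure at 37 C, 5% CO2, on cells seeded 16 h beforehand. ATP content read by ATPlite luminescence.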
# CAOV3 = assay: as above; conditions: Gynecologic cancer cell panel viability, ATPlite luminescence, 48 h; series mostly up to 57.5 µM
# Method in brief: as §1
# CASKI = assay: as above; conditions: Gynecologic cancer cell panel viability, ATPlite luminescence, 48 h; series mostly up to 57.5 µM
# Method in brief: as §1
# Es-2 = assay: as above; conditions: Gynecologic cancer cell panel viability, ATPlite luminescence, 48 h; series mostly up to 57.5 µM
# Method in brief: as §1
# HeLa = assay: as above; conditions: Gynecologic cancer cell panel viability, ATPlite luminescence, 48 h; series mostly up to 57.5 µM
# Method in brief: as §1
# Hek293T = assay: as above; conditions: Gynecologic cancer cell panel viability, ATPlite luminescence, 48 h, control line for the selectivity index; series mostly up to 57.5 µM
# Method in brief: as §1
# JEG-3 = assay: as above; conditions: Gynecologic cancer cell panel viability, ATPlite luminescence, 48 h; series mostly up to 57.5 µM
# Method in brief: as §1
# OV90 = assay: as above; conditions: Gynecologic cancer cell panel viability, ATPlite luminescence, 48 h; series mostly up to 57.5 µM
# Method in brief: as §1
# PA-1 = assay: as above; conditions: Gynecologic cancer cell panel viability, ATPlite luminescence, 48 h; series mostly up to 57.5 µM
# Method in brief: as §1
# SKOV3 = assay: as above; conditions: Gynecologic cancer cell panel viability, ATPlite luminescence, 48 h; series mostly up to 57.5 µM
# Method in brief: as §1
# Tov-21-G = assay: as above; conditions: Gynecologic cancer cell panel viability, ATPlite luminescence, 48 h; series mostly up to 57.5 µM
# Method in brief: as §1
# Tov112D = assay: as above; conditions: Gynecologic cancer cell panel viability, ATPlite luminescence, 48 h; series mostly up to 57.5 µM
# Method in brief: as §1
# [1] = Drug repurposing screens with cells derived from glioblastoma tumor samples (AID 1345199); conditions: GBM patient neurospheres viability, ATP luminescence, 48 h; note: nearly all actives have a fitted effect of over 40% in size
# Method in brief: (§2)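 Four patient lines of CD133+ GBM neurospheres were screened at several concentrations; hits were retested in those lines plus three slower-growing GBM lines, using 48-hour treatment and ATP-based viability.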
# astro = assay: as above; conditions: viability, ATP luminescence, 48 h; series mostly up to 45.9 µM
# Method in brief: as §2
# [2] = at 45.9 µM (top of the series), tumour line B
# [3] = at 45.9 µM (top of the series), tumour line D
# [4] = at 46 µM (top of the series), tumour line A
# [5] = at 46.1 µM (top of the series), tumour line C
# Potency is the fitted concentration of half-maximal effect.
smiles,measurement,setting,value
C#CCN[C@@H]1CCc2ccccc21,Potency,C33A,inactive
same,Potency,CAOV3,inactive
same,Potency,CASKI,inactive
same,Potency,Es-2,inactive
same,Potency,HeLa,inactive
same,Potency,Hek293T,inactive
same,Potency,JEG-3,inactive
same,Potency,OV90,inactive
same,Potency,PA-1,inactive
same,Potency,SKOV3,inactive
same,Potency,Tov-21-G,inactive
same,Potency,Tov112D,inactive
same,"activity, negative = cell killing",[1]; [2],-8.4% (inactive)
same,"activity, negative = cell killing",[1]; [3],-8% (inactive)
same,"activity, negative = cell killing",[1]; [4],-26% (inactive)
same,"activity, negative = cell killing",[1]; [5],-23.8% (inactive)
same,Potency,astro,inactive
CCC(C)(C)c1ccc(CC(C)CN2C[C@@H](C)O[C@@H](C)C2)cc1 (stereo partly drawn),Potency,C33A,inactive
same,Potency,CAOV3,inactive
same,Potency,CASKI,inactive
same,Potency,Es-2,inactive
same,Potency,HeLa,inactive
same,Potency,Hek293T,inactive
same,Potency,JEG-3,inactive
same,Potency,OV90,inactive
same,Potency,PA-1,inactive
same,Potency,SKOV3,inactive
same,Potency,Tov-21-G,inactive
same,Potency,Tov112D,inactive
Nc1[nH]c(=O)ncc1F,Potency,C33A,inactive
same,Potency,CAOV3,inactive
same,Potency,CASKI,inactive
same,Potency,Es-2,inactive
same,Potency,HeLa,inactive
same,Potency,Hek293T,inactive
same,Potency,JEG-3,inactive
same,Potency,OV90,inactive
same,Potency,PA-1,inactive
same,Potency,SKOV3,inactive
same,Potency,Tov-21-G,inactive
same,Potency,Tov112D,inactive
same,"activity, negative = cell killing","[1]; at 20 µM (top of the series), tumour line C",6.56% (inactive)
same,"activity, negative = cell killing","[1]; at 21.2 µM (top of the series), tumour line B",-3.24% (inactive)
same,"activity, negative = cell killing","[1]; at 21.2 µM (top of the series), tumour line D",-9.05% (inactive)
same,"activity, negative = cell killing","[1]; at 21.3 µM (top of the series), tumour line A",-15% (inactive)
O=c1oc2c(O)c(O)cc3c(=O)oc4c(O)c(O)cc1c4c23,Potency,C33A,inactive
same,Potency,CAOV3,inactive
same,Potency,CASKI,inactive
same,Potency,Es-2,inactive
same,Potency,HeLa,inactive
same,Potency,Hek293T,inactive
same,Potency,JEG-3,inactive
same,Potency,OV90,inactive
same,Potency,PA-1,inactive
same,Potency,SKOV3,inactive
same,Potency,Tov-21-G,inactive
same,Potency,Tov112D,inactive
same,"activity, negative = cell killing",[1]; [2],-21.4% (inactive)
same,"activity, negative = cell killing",[1]; [5],-1.64% (inactive)
CCOC(=O)[C@H](CCc1ccccc1)N[C@H]1CS[C@H](c2cccs2)CN(CC(=O)O)C1=O,Potency,C33A,inactive
same,Potency,CAOV3,inactive
same,Potency,CASKI,inactive
same,Potency,Es-2,inactive
same,Potency,HeLa,inactive
same,Potency,Hek293T,inactive
same,Potency,JEG-3,inactive
same,Potency,OV90,inactive
same,Potency,PA-1,inactive
same,Potency,SKOV3,inactive
same,Potency,Tov-21-G,inactive
same,Potency,Tov112D,inactive
same,"activity, negative = cell killing",[1]; [2],-5.27% (inactive)
same,"activity, negative = cell killing",[1]; [3],-7.87% (inactive)
same,"activity, negative = cell killing",[1]; [4],-16.7% (inactive)
same,"activity, negative = cell killing",[1]; [5],-21.6% (inactive)
NCCCC(O)(P(=O)(O)O)P(=O)(O)O,Potency,C33A,inactive
same,Potency,CAOV3,inactive
same,Potency,CASKI,inactive
same,Potency,Es-2,inactive
same,Potency,HeLa,inactive
same,Potency,Hek293T,inactive
same,Potency,JEG-3,inactive
same,Potency,OV90,inactive
same,Potency,PA-1,inactive
same,Potency,SKOV3,inactive
same,Potency,Tov-21-G,inactive
same,Potency,Tov112D,inactive
same,"activity, negative = cell killing",[1]; [2],-8.76% (inactive)
same,"activity, negative = cell killing",[1]; [3],1.9% (inactive)
same,"activity, negative = cell killing",[1]; [4],-6.09% (inactive)
same,"activity, negative = cell killing",[1]; [5],-10.2% (inactive)
CCN(C)C(=O)Oc1cccc([C@H](C)N(C)C)c1,Potency,C33A,inactive
same,Potency,CAOV3,inactive
same,Potency,CASKI,inactive
same,Potency,Es-2,inactive
same,Potency,HeLa,inactive
same,Potency,Hek293T,inactive
same,Potency,JEG-3,inactive
same,Potency,OV90,inactive
same,Potency,PA-1,inactive
same,Potency,SKOV3,inactive
same,Potency,Tov-21-G,inactive
same,Potency,Tov112D,inactive
same,"activity, negative = cell killing",[1]; [2],-13.1% (inactive)
same,"activity, negative = cell killing",[1]; [3],-25.1% (inactive)
same,"activity, negative = cell killing",[1]; [5],-30% (inactive)
same,Potency,[1]; tumour line A,20 µM (active)
C[C@]12C=CC(=O)C=C1CC[C@@H]1[C@@H]2C(=O)C[C@@]2(C)[C@H]1CC[C@]2(O)C(=O)CO,Potency,C33A,inactive
same,Potency,CAOV3,inactive
same,Potency,CASKI,inactive
same,Potency,Es-2,inactive
same,Potency,HeLa,inactive
same,Potency,Hek293T,inactive
same,Potency,JEG-3,inactive
same,Potency,OV90,inactive
same,Potency,PA-1,inactive
same,Potency,SKOV3,inactive
same,Potency,Tov-21-G,inactive
same,Potency,Tov112D,inactive
same,"activity, negative = cell killing",[1]; [2],-6.23% (inactive)
same,"activity, negative = cell killing",[1]; [3],5.45% (inactive)
same,"activity, negative = cell killing",[1]; [5],-7.06% (inactive)
COc1cccc(N(C)C(=S)Oc2ccc3c(c2)CCCC3)n1,Potency,C33A,inactive
same,Potency,CAOV3,inactive
same,Potency,CASKI,inactive
same,Potency,Es-2,inactive
same,Potency,HeLa,inactive
same,Potency,Hek293T,inactive
same,Potency,JEG-3,inactive
same,Potency,OV90,inactive
same,Potency,PA-1,inactive
same,Potency,SKOV3,inactive
same,Potency,Tov-21-G,inactive
same,Potency,Tov112D,inactive
same,"activity, negative = cell killing",[1]; [5],-18.5% (inactive)
same,Potency,[1]; tumour line A,12.6 µM (active)
same,Potency,[1]; tumour line D,17.8 µM (active)
COc1cc2c(Nc3ccc(Br)cc3F)ncnc2cc1OCC1CCN(C)CC1,Potency,C33A,inactive and 22.4 µM (active)
same,Potency,CAOV3,inactive
same,Potency,CASKI,inactive
same,Potency,Es-2,inactive
same,Potency,HeLa,inactive
same,Potency,Hek293T,inactive
same,Potency,JEG-3,inactive and 28.2 µM (active)
same,Potency,OV90,inactive
same,Potency,PA-1,inactive
same,Potency,SKOV3,inactive and 12.6 µM (active)
same,Potency,Tov-21-G,inactive
same,Potency,Tov112D,inactive and 31.6 µM (active)
CCOC(=O)c1ccc(C#Cc2ccc3c(c2)C(C)(C)CCS3)nc1,Potency,C33A,inactive
same,Potency,CAOV3,inactive
same,Potency,CASKI,inactive
same,Potency,Es-2,inactive
same,Potency,HeLa,inactive
same,Potency,Hek293T,inactive
same,Potency,JEG-3,inactive
same,Potency,OV90,inactive
same,Potency,PA-1,inactive
same,Potency,SKOV3,inactive
same,Potency,Tov-21-G,inactive
same,Potency,Tov112D,inactive
C[C@@H]1CN(c2c(F)c(N)c3c(=O)c(C(=O)O)cn(C4CC4)c3c2F)C[C@H](C)N1,Potency,C33A,inactive
same,Potency,CAOV3,inactive
same,Potency,CASKI,inactive
same,Potency,Es-2,inactive
same,Potency,HeLa,inactive
same,Potency,Hek293T,inactive
same,Potency,JEG-3,inactive
same,Potency,OV90,inactive
same,Potency,PA-1,inactive
same,Potency,SKOV3,inactive
same,Potency,Tov-21-G,inactive
same,Potency,Tov112D,inactive
same,"activity, negative = cell killing",[1]; [2],-1.03% (inactive)
same,"activity, negative = cell killing",[1]; [3],-17% (inactive)
same,"activity, negative = cell killing",[1]; [4],-8% (inactive)
same,"activity, negative = cell killing",[1]; [5],-3.77% (inactive)
COCCCOc1cc(C[C@@H](C[C@H](N)[C@@H](O)C[C@H](C(=O)NCC(C)(C)C(N)=O)C(C)C)C(C)C)ccc1OC,Potency,C33A,inactive
same,Potency,CAOV3,inactive
same,Potency,CASKI,inactive
same,Potency,Es-2,inactive
same,Potency,HeLa,inactive
same,Potency,Hek293T,inactive
same,Potency,JEG-3,inactive
same,Potency,OV90,inactive
same,Potency,PA-1,inactive
same,Potency,SKOV3,inactive
same,Potency,Tov-21-G,inactive
same,Potency,Tov112D,inactive
same,"activity, negative = cell killing",[1]; [2],9.07% (inactive)
same,"activity, negative = cell killing",[1]; [3],12.6% (inactive)
same,"activity, negative = cell killing",[1]; [5],3% (inactive)
CC(C(=O)O)c1ccc2c(c1)CC(=O)c1ccccc1S2 (stereo not drawn),Potency,C33A,inactive
same,Potency,CAOV3,inactive
same,Potency,CASKI,inactive
same,Potency,Es-2,inactive
same,Potency,HeLa,inactive
same,Potency,Hek293T,inactive
same,Potency,JEG-3,inactive
same,Potency,OV90,inactive
same,Potency,PA-1,inactive
same,Potency,SKOV3,inactive
same,Potency,Tov-21-G,inactive
same,Potency,Tov112D,inactive
same,"activity, negative = cell killing",[1]; [2],-3.56% (inactive)
same,"activity, negative = cell killing",[1]; [3],-21.1% (inactive)
same,"activity, negative = cell killing",[1]; [4],-9.77% (inactive)
same,"activity, negative = cell killing",[1]; [5],5.54% (inactive)
